# Measured values from the antibiotic and cytotoxicity screens of Wong et al. (2023).
# Hit rate of the full screen: of about 39,000 compounds, about 3,300 (8.5%) were called active. What follows is part of a selection rich in actives, with near analogues and random picks from the rest.
# Test system: HepG2
# Assay: cytotoxicity call (relative viability < 0.9)
# Details: 10 µM
row,SMILES,cytotoxicity call
1,NNS(=O)(=O)c1ccc(Cl)cc1,inactive
2,CO[C@@H]1CN(C)C(=O)c2ccc(NS(=O)(=O)c3cn(C)cn3)cc2OC[C@H](C)N(CCC(F)(F)F)C[C@@H]1C,inactive
3,C[C@@H]1CN([C@@H](C)CO)C(=O)c2cccc(NC(=O)Nc3ccc(C(F)(F)F)cc3)c2O[C@@H]1CN(C)Cc1ccc(Oc2ccccc2)cc1,active
4,C[C@@H]1CN([C@H](C)CO)C(=O)Cc2cc(NC(=O)Nc3ccc4c(c3)OCO4)ccc2O[C@@H]1CN(C)Cc1ccc(Cl)c(Cl)c1,inactive
5,C[C@H]1CN([C@@H](C)CO)C(=O)Cc2cc(NC(=O)CCN3CCOCC3)ccc2O[C@@H]1CN(C)S(=O)(=O)c1ccc(Cl)cc1,inactive
6,Cc1ccc(S(=O)(=O)Nc2ccc3c(c2)CC(=O)N([C@@H](C)CO)C[C@H](C)[C@H](CN(C)Cc2ccc(C(F)(F)F)cc2)O3)cc1,inactive
7,C[C@@H]1CN([C@@H](C)CO)C(=O)c2cc(NC(=O)Nc3ccc(C(F)(F)F)cc3)ccc2O[C@@H]1CN(C)Cc1ccc(C(=O)O)cc1,inactive
8,CCOC(=O)[C@H]1C/C=C/C[C@H](C(=O)OCC)C(=O)O[C@H]2[C@@H](OC)O[C@H](CO)[C@@H](OC(=O)Nc3ccccc3)[C@@H]2OC1=O,inactive
9,C[C@@H]1CN([C@@H](C)CO)S(=O)(=O)c2ccc(-c3ccccc3F)cc2O[C@H]1CN(C)S(C)(=O)=O,inactive
10,COc1ccc(-c2cc(=O)c3c(O)c(OC)c(OC)c(OC)c3o2)cc1,active
11,C[C@@H]1CCCCO[C@H](CN(C)C(=O)Nc2ccccc2)[C@@H](C)CN([C@@H](C)CO)C(=O)c2cc(NC(=O)c3ccccc3)ccc2O1,inactive
12,COC(=O)C[C@@H]1C[C@@H](C)[C@@H]2C(=O)c3c(O)c4c(c(O)c3C(=O)[C@@H]2[C@@H]1O)[C@H]1C[C@@H](O)[C@@]4(O)[C@@H](C)O1,active
13,COc1ccc(NC(=O)Nc2ccc3c(c2)C(=O)N([C@@H](C)CO)C[C@@H](C)[C@@H](CN(C)Cc2ccc(C(=O)O)cc2)OCCCC[C@@H](C)O3)cc1,inactive
14,CCN(CC)CCOC(=O)C(c1ccccc1)C1CCCCC1.Cl (stereo not given),active
15,CCCCCC[C@@H](O)CC=CCCCCCCCC(=O)O,inactive
16,CCS(=O)(=O)N1Cc2nccn2C[C@H](Cn2ncccc2=O)C1,inactive
17,C[C@H]1CN([C@@H](C)CO)S(=O)(=O)c2ccc(C#CCN(C)C)cc2O[C@@H]1CN(C)Cc1ccc(F)cc1,inactive
18,C[C@H](CO)N1C[C@H](C)[C@H](CN(C)Cc2ccc(-c3ccccc3)cc2)Oc2ccc(NS(=O)(=O)c3ccc(F)cc3)cc2CC1=O,active
19,C[C@H]1CCCCO[C@H](CN(C)C(=O)CCC(F)(F)F)[C@@H](C)CN([C@@H](C)CO)C(=O)c2cc(NS(=O)(=O)c3cccs3)ccc2O1,inactive
20,C[C@@H]1CCCCO[C@@H](CN(C)C(=O)C2CCCCC2)[C@H](C)CN([C@@H](C)CO)C(=O)c2cc(NC(=O)Nc3ccc(C(F)(F)F)cc3)ccc2O1,active
21,C[C@@H]1CN([C@H](C)CO)C(=O)c2cc(NC(=O)Nc3cccc4ccccc34)ccc2O[C@H]1CN(C)CC1CCCCC1,active
22,Nc1cc2[nH]cnc2c(O)n1,inactive
23,C[C@@H]1CN([C@H](C)CO)C(=O)c2cccc(NC(=O)Nc3cccc4ccccc34)c2O[C@H]1CN(C)C(=O)Nc1ccc2c(c1)OCO2,inactive
24,CCC(CC)C(=O)N1c2ccccc2Sc2ccccc21,inactive

row,SMILES,cytotoxicity call
1,C[C@@H]1CCCCO[C@@H](CN(C)S(=O)(=O)c2ccc(Cl)cc2)[C@H](C)CN([C@H](C)CO)C(=O)c2cc(NC(=O)c3ccccc3)ccc2O1,inactive
2,COc1ccc(S(=O)(=O)Nc2ccc3c(c2)CC(=O)N([C@H](C)CO)C[C@H](C)[C@H](CN(C)Cc2ccc(-c4ccccc4)cc2)O3)cc1,active
3,C[C@H]1CCCCO[C@H](CN(C)C(=O)Nc2ccc(F)cc2)[C@@H](C)CN([C@@H](C)CO)C(=O)c2cc(NS(=O)(=O)c3ccccc3)ccc2O1,inactive
4,C[C@@H]1CN([C@H](C)CO)C(=O)c2cc(NC(=O)Cc3ccccc3)ccc2O[C@@H](C)CCCCO[C@@H]1CN(C)S(=O)(=O)c1ccc(Cl)cc1,inactive
5,COc1ccccc1C#Cc1ccc2c(c1)O[C@@H](CN(C)Cc1cccnc1)[C@H](C)CN([C@@H](C)CO)S2(=O)=O,inactive
6,COc1ccc(NC(=O)N(C)C[C@@H]2OCCCC[C@H](C)Oc3ccc(NC(=O)c4ccccc4)cc3C(=O)N([C@H](C)CO)C[C@@H]2C)cc1,inactive
7,C[C@@H]1CCCCO[C@@H](CN(C)C(=O)Nc2ccc(F)cc2)[C@@H](C)CN([C@@H](C)CO)C(=O)c2cc(NC(=O)NC3CCCCC3)ccc2O1,active
8,CCS(=O)(=O)N1C[C@]2(CCN(CC2)S(=O)(=O)c2cn(cn2)C)c2c([nH]c3cc(ccc23)OC)[C@@H]1CO,inactive
9,CC(=O)N[C@@H]1[C@@H](O)[C@H](O)[C@@H](CO)O[C@H]1O,inactive
10,C[C@H]1CN([C@@H](C)CO)C(=O)c2cccc(NC(=O)Nc3ccc(F)cc3)c2O[C@@H]1CN(C)Cc1ccc(Cl)c(Cl)c1,inactive
11,CO[C@@H]1CN(C)C(=O)c2ccc(NC(=O)C3CC3)cc2OC[C@H](C)N(C(=O)Cc2ccccn2)C[C@@H]1C,inactive
12,C[C@H]1CCCCO[C@@H](CN(C)C(=O)Nc2ccc(F)cc2)[C@@H](C)CN([C@@H](C)CO)C(=O)c2cc(NC(=O)Nc3ccccc3)ccc2O1,inactive
13,CC(C)NCC(O)COc1cccc2[nH]ccc12 (stereo not given),inactive
14,COc1ccccc1CNC(=O)C[C@@H]1CC[C@H]2[C@@H](COC[C@@H](O)CN2C(=O)Nc2ccc(F)cc2)O1,inactive
15,COc1ccc(C#Cc2cccc(-c3nc(C(=O)N4CCN(Cc5ccccc5)CC4)cc4c3[C@@H](CCO)N(S(=O)C(C)(C)C)C4)c2)cc1OC (stereo not given in full),inactive
16,C[C@H](CO)N1C[C@H](C)[C@@H](CN(C)S(=O)(=O)c2cccs2)Oc2ccc(NC(=O)Nc3cccc4ccccc34)cc2C1=O,inactive
17,Cc1ccc(S(=O)(=O)Nc2ccc3c(c2)C(=O)N([C@@H](C)CO)C[C@H](C)[C@H](CN(C)C(=O)Nc2cccc4ccccc24)O3)cc1,inactive
18,C[C@H](CO)N1C[C@H](C)[C@@H](CN(C)C(=O)C2CCC2)Oc2cc(C#Cc3ccncc3)ccc2S1(=O)=O,active
19,C[C@@H]1CN([C@@H](C)CO)S(=O)(=O)c2ccc(C#Cc3ccccc3)cc2O[C@@H]1CN(C)C(=O)CN(C)C,active
20,Cc1ccc(C(=O)C(C)CN2CCCCC2)cc1.Cl (stereo not given),inactive
21,CS(=O)(=O)N1CCc2ccc(N)cc2C1,inactive
22,Cc1ccc(S(=O)(=O)N(C)C[C@H]2Oc3c(NS(C)(=O)=O)cccc3C(=O)N([C@@H](C)CO)C[C@@H]2C)cc1,inactive
23,O=C(C[C@@H]1C[C@H]2c3cc(NS(=O)(=O)c4ccc(F)cc4)ccc3O[C@H]2[C@@H](CO)O1)NCc1cccc(F)c1,inactive
24,C[C@H](CO)N1C[C@H](C)[C@@H](CN(C)C(=O)Nc2ccccc2)Oc2ccc(NC(=O)Cn3cnnn3)cc2C1=O,inactive

row,SMILES,cytotoxicity call
1,CO[C@H]1CN(C)C(=O)c2cc(NS(C)(=O)=O)ccc2OC[C@@H](C)N(C(=O)C2CCOCC2)C[C@H]1C,inactive
2,C[C@@H]1CCCCO[C@@H](CN(C)Cc2ccc(C(F)(F)F)cc2)[C@H](C)CN([C@@H](C)CO)C(=O)c2cc(NC(=O)CCC(F)(F)F)ccc2O1,active
3,CC(C)(Sc1cc(C(C)(C)C)c(O)c(C(C)(C)C)c1)Sc1cc(C(C)(C)C)c(OC(=O)CCC(=O)O)c(C(C)(C)C)c1,inactive
4,CC(C)NC(=O)N(C)C[C@H]1Oc2ccc(NC(=O)Nc3ccc4c(c3)OCO4)cc2C(=O)N([C@H](C)CO)C[C@@H]1C,inactive
5,C[C@H](CO)N1C[C@H](C)[C@H](CN(C)Cc2ccccc2)Oc2ccc(NC(=O)CCCCCC(=O)Nc3ccccc3N)cc2C1=O,inactive
6,C[C@@H]1CN([C@H](C)CO)C(=O)Cc2cc(NC(=O)Nc3ccc(C(F)(F)F)cc3)ccc2O[C@@H]1CN(C)C(=O)Nc1ccc(C(F)(F)F)cc1,active
7,O=C(c1ccccc1O)N1CCOCC1,inactive
8,NC(=O)c1cccc(Br)n1,inactive
9,C[C@H](CO)N1C[C@H](C)[C@@H](CN(C)C(=O)Nc2ccc3c(c2)OCO3)OCCCC[C@H](C)Oc2ccc(NS(=O)(=O)c3ccc(F)cc3)cc2C1=O,inactive
10,CCCC#Cc1ccc2c(c1)O[C@@H](CN(C)S(=O)(=O)c1cccc(F)c1)[C@H](C)CN([C@H](C)CO)S2(=O)=O,inactive
11,CCCN(C)C[C@H]1OCCCC[C@@H](C)Oc2ccc(NC(=O)NC3CCCCC3)cc2C(=O)N([C@@H](C)CO)C[C@H]1C,inactive
12,C[C@@H]1CCCCO[C@@H](CN(C)C(=O)CCC(F)(F)F)[C@@H](C)CN([C@@H](C)CO)C(=O)c2cc(NS(=O)(=O)c3ccc(Cl)cc3)ccc2O1,inactive
13,C[C@H](CO)N1C[C@H](C)[C@@H](CN(C)Cc2ccc(Cl)c(Cl)c2)Oc2ccc(NS(=O)(=O)c3ccccc3)cc2C1=O,inactive
14,Oc1ccc(F)c2ccccc12,inactive
15,COc1ccc(CCNC(=O)[C@@]2(Cc3ccccc3I)c3ccccc3C(=O)N(Cc3ccccc3OC)[C@H]2c2ccc(CO)cc2)cc1,inactive
16,COC(=O)C1=C(C)NC(C)=C(C(=O)OC(C)(C)CN(C)CCC(c2ccccc2)c2ccccc2)[C@@H]1c1cccc([N+](=O)[O-])c1,inactive
17,C[C@H](CO)N1C[C@H](C)[C@H](CN(C)Cc2ccc(C(F)(F)F)cc2)Oc2c(NC(=O)Nc3ccc(F)cc3)cccc2C1=O,inactive
18,CCS(=O)(=O)Nc1ccc2c(c1)C(=O)N(C)[C@@H]1CC[C@@H](CC(=O)N[C@H]3CCN(Cc4ccccc4)C3)O[C@@H]1CO2,inactive
19,COc1ccc(S(=O)(=O)Nc2ccc3c(c2)C(=O)N([C@H](C)CO)C[C@@H](C)[C@H](CN(C)S(=O)(=O)c2ccc(Cl)cc2)OCCCC[C@H](C)O3)cc1,inactive
20,CCS(=O)(=O)NCC[C@H]1CC[C@H](NC(=O)C2CC2)[C@H](CO)O1,inactive
21,O=C(N/N=C/c1ccc(CO)o1)c1ccccn1,inactive
22,C=CC[C@@H](CC(=O)N[C@@H](CO)Cc1ccccc1)C(=O)NC[C@@H](OC(=O)[C@@H](CC=C)Cc1ccc(F)cc1)c1ccccc1,inactive
